Cruzain noTriton = cruzain (T. cruzi) inhibition without detergent; P25779; purified cruzain, Z-FR-AMC fluorescence, no detergent; Potency, µM, for the others: max response, negative = inhibition, most hits filed as inhibitors; 200,000 compounds, 2.3% hits; AID 1476;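 further: plate controls were enzyme without inhibitor for no effect and buffer without enzyme for full effect; nearly all actives have a fitted effect of over 40% in size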
Target sequence (P25779 123-467 limits assumed): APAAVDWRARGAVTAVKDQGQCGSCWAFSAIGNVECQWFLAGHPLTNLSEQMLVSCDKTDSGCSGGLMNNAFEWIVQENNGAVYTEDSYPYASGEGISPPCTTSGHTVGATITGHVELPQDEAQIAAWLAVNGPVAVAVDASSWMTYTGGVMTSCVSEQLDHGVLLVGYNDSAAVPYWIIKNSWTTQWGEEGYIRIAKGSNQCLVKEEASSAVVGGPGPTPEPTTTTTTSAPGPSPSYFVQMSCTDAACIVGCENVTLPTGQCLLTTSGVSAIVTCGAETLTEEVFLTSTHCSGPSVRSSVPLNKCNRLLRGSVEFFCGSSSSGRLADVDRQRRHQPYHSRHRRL
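Purified cruzain at 1.5 nM, pre-incubated 15 min with compound at room temperature in 100 mM sodium acetate pH 5.5, 5 mM DTT, 0.00005% Triton X-100. Reaction started with 2 uM Z-FR-AMC; AMC fluorescence increase over 60 s gives rate.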
Giardia FBPA inh = Giardia lamblia aldolase inhibition; Potency, µM (titrated, usually from 59.6 µM), without a hit: at the top dose activity, negative = inhibition, hits mostly inhibitors; A8B2U2; purified Giardia FBPA; AID 2451; 290,000 compounds, 0.71% hits; further: nearly all actives have a fitted effect of over 55% in size
Target sequence (A8B2U2 whole entry, looked up): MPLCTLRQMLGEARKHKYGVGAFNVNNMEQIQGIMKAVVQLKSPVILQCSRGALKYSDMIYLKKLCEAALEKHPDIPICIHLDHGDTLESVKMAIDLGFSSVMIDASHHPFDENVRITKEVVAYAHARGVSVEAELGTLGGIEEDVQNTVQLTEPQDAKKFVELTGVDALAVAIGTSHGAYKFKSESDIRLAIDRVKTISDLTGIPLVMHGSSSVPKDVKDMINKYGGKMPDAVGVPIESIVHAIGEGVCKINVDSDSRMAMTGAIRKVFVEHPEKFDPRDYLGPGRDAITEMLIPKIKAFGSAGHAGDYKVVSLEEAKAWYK
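Giardia FBPA (40 nM reagent) was preincubated 10 min at RT with compound (up to 57.5 uM final), then substrate plus GAPDH/TPI/NAD/arsenate coupling system with diaphorase/resazurin was added; resorufin fluorescence (525/598 nm) was read after 20 min.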
Cruzain Triton = blocks cruzain activity in presence of Triton detergent. P25779. 200,000 compounds, 0.43% hits. Potency, µM, inactives show max response, negative = inhibition, hits mostly inhibitors. purified cruzain, Z-FR-AMC fluorescence, 0.01% Triton;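 further: plate controls were neutral wells for no effect and buffer without enzyme for full effect; nearly all actives have a fitted effect of over 40% in size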
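Detergent-containing arm of a paired screen for aggregation-based inhibition: 0.01% Triton X-100 present. Cruzain at 1.5 nM cleaved 2 uM Z-FR-AMC at pH 5.5 with 5 mM DTT; AMC fluorescence gain over 60 s measured activity.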
Active calls of the source: *; u = inconclusive; x = no result given; [ ] = remark or other dose. Only a selection was taken, and hits are over-represented in it overall. The call rests on the fitted dose curve; in most records, active means well fitted curve in the direction sought with a large enough effect; inconclusive means small, poorly fitted or top-dose-only effect, or another doubt; inactive means no such curve, though single readings can be large; an effect the other way counts as inactive or inconclusive. Unless noted, on the % scale 0 is the no-effect control and ±100 the full control effect; potency means the concentration at half of the fitted maximal effect.

SMILES | Cruzain noTriton | Giardia FBPA inh | Cruzain Triton
CC(=O)Nc1ccccc1O | 11% | 5% | 2%
C=C(C)CN=C1NN=C(c2cc(C)n(-c3ccc(C)cc3)c2C)CS1 | 7.9µM* | -12% | -6%
Cc1cc(NS(=O)(=O)c2ccccc2)c(C)c(Cl)c1O | -6% | 2% | 2%
CCc1ccc(NC(=O)CCn2c(=O)oc3ccccc32)cc1 | 1.3µM* | -5% | -1%
CCCCOc1ccccc1CC1C(=O)Nc2ccc(Br)cc21 (stereo not given) | -1% | x | -16%
Cc1nn(C)c(C)c1CNC(=O)c1cc2n(n1)C(C(F)(F)F)CC(c1cccs1)N2 (stereo not given) | u | -6% | -3%
COc1ccc(-c2csc(NC(=O)c3nc(-c4ccccc4)oc3C)n2)cc1 | 7.9µM* | -3% | 5%
C[N+](C)(C)[C@H](Cc1c[nH]c(=S)[nH]1)C(=O)O | 8% | x | -1%
O=[N+]([O-])c1cccc(N/N=C/c2cc([N+](=O)[O-])ccc2O)c1 | x | 1% | x
COc1ccc(C2=C(C)C(=O)N(Cc3ccc(C(=O)Nc4ccc(C)c(C)c4)cc3)S2(=O)=O)cc1 | 7.9µM* | x | -3%
CCOC(=O)OCC1OC(c2cc(C)cc(C)c2)C=CC1OC(=O)OCC (stereo not given) | x | -1%[12.9 µM] | x
COc1ccc(C(=O)Nc2cccc(-c3cc4ccccc4oc3=O)c2)cc1[N+](=O)[O-] | 10µM* | 2% | -9%
Cc1ccnc(NC(=S)NC(=O)/C=C/c2ccc(Cl)cc2)c1 | 4µM* | 6% | 3%
Clc1cccc(-n2ncc3c(Nc4ccc5c(c4)OCCO5)ncnc32)c1 | -13% | x | -2%
CCOc1ccc(C2C(C(=O)Nc3ccccc3OC)=C(C)Nc3c(C(=O)Nc4cccc(C)c4)cnn32)cc1 (stereo not given) | u | x | -8%
CCCCCCc1cc2cc(S(=O)(=O)c3ccc(Cl)cc3)c(=O)oc2cc1O | 13µM* | 6% | -5%
CCCCn1c(=O)[nH]c(=O)c2c1nc(CN1C(=O)c3ccccc3S1(=O)=O)n2CCC | 25µM* | 0% | 2%
COC(=O)c1sc2cccc(F)c2c1S(=O)(=O)N1CCN(c2ccc(C)cc2C)CC1 | u | x | -6%
CCc1ccc(NC(=O)N2CC(C)Oc3ccc(C)cc32)cc1 (stereo not given) | 2% | x | 1%
CC(C)c1ccccc1NC(=O)COC(=O)CCN1C(=O)/C(=C\C=C\c2ccccc2)SC1=S | 16µM* | 1% | -11%
CCCCc1cc(=O)oc2c(CN(CC)CC)c(O)c(Cl)cc12 | u | -9% | 28µM*
COc1ccccc1-n1c(SCC(=O)Nc2cc(C)on2)nc2c(c1=O)SCC2 | x | -19% | x
O=S(=O)(c1ccc2c(c1)nc1n2CCC1)N1CCOCC1 | -8% | 2% | -2%
O=C1N/C(=N\N=C\c2cccs2)SC1Cc1cccc(Cl)c1 (stereo not given) | u | -3% | -3%
CCCc1ccc(Oc2coc3cc(OCC(=O)Nc4ccccc4C)ccc3c2=O)cc1 | 6% | -1% | -4%
SMILES | Cruzain noTriton | Giardia FBPA inh | Cruzain Triton
O=c1cc(O)c2sc(Nc3ccc(Cl)c(F)c3)nc2[nH]1 | x | -20% | x
O=C(NCc1ccc2c(c1)CCN2C(=O)c1ccc(F)cc1)c1ccc(Br)o1 | -2% | x | 1%
O=C1C([N+](=O)[O-])=C(O)c2cccc3cccc1c23 | x | 25µM* | x
O=C(Nc1ccc(F)cc1F)C1CCN(S(=O)(=O)c2ccc3[nH]c(=O)ccc3c2)CC1 | -3% | x | -2%
CCCCOC(=O)Nc1nnc(-c2ccccc2OC)s1 | 16µM* | -2% | 2%
N#Cc1c(N)nc(SCC(=O)NC2CCCCC2)c(C#N)c1-c1ccc(Cl)cc1 | 16µM* | 0% | -3%
O=C(COC(=O)CNC(=O)c1cccc([N+](=O)[O-])c1)Nc1nc2ccccc2s1 | u | 9% | -26%
O=C(CCC(=O)N1CC2CCCN2c2ccccc21)NCc1ccc(Cl)cc1 (stereo not given) | 13% | x | -11%
O=C(O)c1ccc(-c2ccc3cc(C45CC6CC(CC(C6)C4)C5)c(O)cc3c2)cc1 | x | -30% | x
COc1cc2c(cc1O)CCC1C2CC[C@]2(C)[C@@H](O)CC[C@@H]12 (stereo not given in full) | 3% | 1% | 2%
O=C(CNC(c1ccccc1)c1ccccc1)Nc1cc([N+](=O)[O-])ccc1Cl | 25µM* | 0% | -7%
COc1cccc(Nc2nc(-c3sc(NC(=O)c4ccccc4)nc3C)cs2)c1 | u | -3% | 1%
Cc1ccc(NC(=O)COC(=O)C2CCC(=O)N2)c([N+](=O)[O-])c1 (stereo not given) | x | -3% | x
C[C@H]1CC2[C@@H]3CCC4=CC(=O)C=C[C@]4(C)[C@@]3(F)[C@@H](O)C[C@]2(C)[C@@]1(O)C(=O)CO (stereo not given in full) | -2% | -2% | 2%
Cc1ccc2[nH]c3c(c2c1)CC/C(=C/c1ccccc1)C3=O | 13µM* | 1% | 4%
O=C(C[n+]1ccc2ccccc2c1)c1ccccc1 | x | -7% | x
Cc1ccccc1C(=O)Nc1ccc(OCc2cc(=O)n3cccc(C)c3n2)cc1 | 5% | x | 1%
CCOC(=O)C1=C(N)n2c(s/c(=C\c3ccco3)c2=O)=C(C(=O)OC(C)C)C1c1ccco1 (stereo not given) | 10µM* | 0% | -8%
C=CCN1C(=O)/C(=C\c2ccc(Cl)cc2)N=C1SCC(=O)NC1CCCCC1 | 10µM* | 1% | 1%
CCCOC(=O)Cn1cnc2scc(-c3ccc(C)cc3)c2c1=O | x | 6% | x
CC(=O)Nc1c(C)nn(-c2ccccc2)c1N1CCC(C(=O)Nc2cccc(C(F)(F)F)c2)CC1 | u | x | -5%
CCc1c(C)sc2c1CCN(Cc1ccccc1F)C2c1ccccc1 (stereo not given) | -3% | x | -9%
OCCN1CCN(C(=S)c2ccc(Cl)cc2)CC1 | 2% | -17% | 4%
COc1cc(/C=N/Nc2ccc(Cl)c(C(=O)O)c2)ccc1OC(=O)c1cccs1 | x | 3% | x
Cc1cc(C)cc(Nc2nc3c(S(=O)(=O)c4ccccc4)nnn3c3ccccc23)c1 | u | 6% | -6%
SMILES | Cruzain noTriton | Giardia FBPA inh | Cruzain Triton
CC(O)c1cccc2cc(C(O)CNC(C)(C)C)oc12 (stereo not given) | x | -2% | x
COc1ccccc1Nc1nc(-c2c(C)[nH]c3ccccc23)cs1 | 25µM* | -17% | -5%
COc1ccc(CNC(=O)C(=O)Nc2c3c(nn2-c2ccccc2)CSC3)cc1 | 25µM* | x | -2%
CN(C(=O)c1cc2c(=O)oc3ccccc3c2s1)c1ccc(F)cc1 | -7% | x | 1%
c1ccc2c(c1)ccc1cc3c(ccc4ccccc43)cc12 | -10% | x | 4%
O=C(c1ccc2c(c1)N(Cc1ccc(Cl)cc1)C(=O)c1ccccc1S2(=O)=O)N1CCCC1 | u | x | -2%
Cn1cc(S(=O)(=O)N2CCOCC2)cc1C(=O)Nc1ccc(Cl)c(C(F)(F)F)c1 | 3% | x | -4%
